In ChEMBL document CHEMBL1961873, “Compounds: GSK PKIS; Assays: Nanosyn kinase panel” (2012):

Columns and labels:
[1] = target: Mitogen-activated protein kinase kinase kinase kinase 4 (Homo sapiens) (UniProt O95819); conditions: at 1 µM;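 also: reported figure is an averaged inhibition value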
[2] = target: Dual specificity mitogen-activated protein kinase kinase 1 (Homo sapiens) (UniProt Q02750); conditions: at 0.1 µM
[3] = target: Dual specificity mitogen-activated protein kinase kinase 1 (Homo sapiens) (UniProt Q02750); conditions: at 1 µM
[4] = target: Misshapen-like kinase 1 (Homo sapiens) (UniProt Q8N4C8); conditions: at 0.1 µM
[5] = target: Misshapen-like kinase 1 (Homo sapiens) (UniProt Q8N4C8); conditions: at 1 µM
[6] = target: T1, Serine/threonine-protein kinase 4 (Homo sapiens) (UniProt Q13043); conditions: at 0.1 µM
T1 sequence (whole entry): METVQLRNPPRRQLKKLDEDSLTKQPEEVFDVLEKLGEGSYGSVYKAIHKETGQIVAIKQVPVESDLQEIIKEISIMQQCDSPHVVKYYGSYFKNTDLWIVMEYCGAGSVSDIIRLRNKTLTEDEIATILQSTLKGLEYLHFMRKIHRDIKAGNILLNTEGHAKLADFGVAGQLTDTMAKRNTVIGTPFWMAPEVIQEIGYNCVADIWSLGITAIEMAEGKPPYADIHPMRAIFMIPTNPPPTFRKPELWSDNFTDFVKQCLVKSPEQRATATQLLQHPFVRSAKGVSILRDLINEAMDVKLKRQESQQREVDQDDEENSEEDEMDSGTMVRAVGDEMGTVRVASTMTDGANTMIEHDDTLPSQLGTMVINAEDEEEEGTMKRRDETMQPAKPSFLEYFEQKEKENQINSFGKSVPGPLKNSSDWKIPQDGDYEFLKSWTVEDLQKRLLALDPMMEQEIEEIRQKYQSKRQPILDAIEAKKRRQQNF

[7] = target: T1, Serine/threonine-protein kinase 4 (Homo sapiens); conditions: at 1 µM
[8] = target: T2, Serine/threonine-protein kinase 3 (Homo sapiens) (UniProt Q13188); conditions: at 0.1 µM
T2 sequence (whole entry): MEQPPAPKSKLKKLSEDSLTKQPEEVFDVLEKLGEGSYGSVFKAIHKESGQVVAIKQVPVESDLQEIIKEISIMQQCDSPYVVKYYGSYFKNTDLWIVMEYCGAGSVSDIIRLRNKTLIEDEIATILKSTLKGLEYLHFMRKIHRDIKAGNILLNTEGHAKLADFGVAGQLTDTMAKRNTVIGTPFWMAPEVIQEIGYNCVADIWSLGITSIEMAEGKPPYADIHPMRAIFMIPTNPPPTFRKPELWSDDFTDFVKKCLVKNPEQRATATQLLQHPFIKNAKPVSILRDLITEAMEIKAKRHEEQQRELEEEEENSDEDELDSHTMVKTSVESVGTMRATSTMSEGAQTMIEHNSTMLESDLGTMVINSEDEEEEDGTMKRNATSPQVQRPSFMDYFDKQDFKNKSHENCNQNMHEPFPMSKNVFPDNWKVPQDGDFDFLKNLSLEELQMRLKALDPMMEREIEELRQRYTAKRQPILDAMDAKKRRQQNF

[9] = target: T2, Serine/threonine-protein kinase 3 (Homo sapiens); conditions: at 1 µM
[10] = target: Serine/threonine-protein kinase 26 (Homo sapiens) (UniProt Q9P289); conditions: at 0.1 µM
[11] = target: Serine/threonine-protein kinase 26 (Homo sapiens) (UniProt Q9P289); conditions: at 1 µM
[12] = target: Serine/threonine-protein kinase PAK 1 (Homo sapiens) (UniProt Q13153); conditions: at 0.1 µM
[13] = target: Serine/threonine-protein kinase PAK 1 (Homo sapiens) (UniProt Q13153); conditions: at 1 µM
[14] = target: Serine/threonine-protein kinase PAK 2 (Homo sapiens) (UniProt Q13177); conditions: at 0.1 µM
[15] = target: Serine/threonine-protein kinase PAK 2 (Homo sapiens) (UniProt Q13177); conditions: at 1 µM
[16] = target: Serine/threonine-protein kinase PAK 3 (Homo sapiens) (UniProt O75914); conditions: at 0.1 µM
[17] = target: Serine/threonine-protein kinase PAK 3 (Homo sapiens) (UniProt O75914); conditions: at 1 µM
[18] = target: Serine/threonine-protein kinase PAK 5 (Homo sapiens) (UniProt Q9P286); conditions: at 0.1 µM
[19] = target: Serine/threonine-protein kinase PAK 5 (Homo sapiens) (UniProt Q9P286); conditions: at 1 µM
[20] = target: Serine/threonine-protein kinase PAK 6 (Homo sapiens) (UniProt Q9NQU5); conditions: at 0.1 µM;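 also: mean PAK6 inhibition reported from the GSK PKIS screen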
Serine/threonine-protein kinase PAK 6 (Homo sapiens), sequence (Q9NQU5 whole entry, looked up): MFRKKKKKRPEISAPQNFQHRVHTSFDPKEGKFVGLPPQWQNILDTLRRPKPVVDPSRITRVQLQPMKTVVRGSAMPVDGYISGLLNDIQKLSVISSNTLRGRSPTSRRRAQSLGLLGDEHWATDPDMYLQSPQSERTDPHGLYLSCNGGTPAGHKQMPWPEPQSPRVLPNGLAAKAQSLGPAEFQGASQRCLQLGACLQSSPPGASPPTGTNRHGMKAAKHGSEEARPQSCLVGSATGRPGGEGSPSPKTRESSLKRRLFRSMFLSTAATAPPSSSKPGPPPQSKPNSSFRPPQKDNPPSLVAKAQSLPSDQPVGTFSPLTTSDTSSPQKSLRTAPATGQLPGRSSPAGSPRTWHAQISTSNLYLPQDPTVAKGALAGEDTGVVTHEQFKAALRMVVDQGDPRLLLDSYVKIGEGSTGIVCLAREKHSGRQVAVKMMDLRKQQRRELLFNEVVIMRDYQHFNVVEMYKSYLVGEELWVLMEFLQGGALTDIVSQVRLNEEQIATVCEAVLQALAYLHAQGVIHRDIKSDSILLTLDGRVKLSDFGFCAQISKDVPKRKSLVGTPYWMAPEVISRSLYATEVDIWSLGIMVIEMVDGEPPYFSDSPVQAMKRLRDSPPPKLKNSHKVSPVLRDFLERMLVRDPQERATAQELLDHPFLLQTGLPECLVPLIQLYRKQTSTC

Serine/threonine-protein kinase PAK 1 (Homo sapiens), sequence (Q13153 whole entry): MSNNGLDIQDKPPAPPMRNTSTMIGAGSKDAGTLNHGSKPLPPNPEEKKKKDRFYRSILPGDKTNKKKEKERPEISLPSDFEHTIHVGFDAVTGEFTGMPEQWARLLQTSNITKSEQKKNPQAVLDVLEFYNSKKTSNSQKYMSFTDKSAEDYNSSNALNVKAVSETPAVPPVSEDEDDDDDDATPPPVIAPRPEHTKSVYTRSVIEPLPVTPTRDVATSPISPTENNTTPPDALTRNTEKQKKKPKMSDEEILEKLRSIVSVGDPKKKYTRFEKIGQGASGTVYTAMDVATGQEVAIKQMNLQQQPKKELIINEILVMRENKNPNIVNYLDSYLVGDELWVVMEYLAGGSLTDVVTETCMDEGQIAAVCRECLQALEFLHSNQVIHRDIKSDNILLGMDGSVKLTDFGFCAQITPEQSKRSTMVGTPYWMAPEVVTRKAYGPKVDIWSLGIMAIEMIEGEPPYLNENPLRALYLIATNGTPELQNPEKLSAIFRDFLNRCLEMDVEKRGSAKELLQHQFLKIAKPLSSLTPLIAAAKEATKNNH
Mitogen-activated protein kinase kinase kinase kinase 4 (Homo sapiens), sequence (O95819 2-1239 limits assumed): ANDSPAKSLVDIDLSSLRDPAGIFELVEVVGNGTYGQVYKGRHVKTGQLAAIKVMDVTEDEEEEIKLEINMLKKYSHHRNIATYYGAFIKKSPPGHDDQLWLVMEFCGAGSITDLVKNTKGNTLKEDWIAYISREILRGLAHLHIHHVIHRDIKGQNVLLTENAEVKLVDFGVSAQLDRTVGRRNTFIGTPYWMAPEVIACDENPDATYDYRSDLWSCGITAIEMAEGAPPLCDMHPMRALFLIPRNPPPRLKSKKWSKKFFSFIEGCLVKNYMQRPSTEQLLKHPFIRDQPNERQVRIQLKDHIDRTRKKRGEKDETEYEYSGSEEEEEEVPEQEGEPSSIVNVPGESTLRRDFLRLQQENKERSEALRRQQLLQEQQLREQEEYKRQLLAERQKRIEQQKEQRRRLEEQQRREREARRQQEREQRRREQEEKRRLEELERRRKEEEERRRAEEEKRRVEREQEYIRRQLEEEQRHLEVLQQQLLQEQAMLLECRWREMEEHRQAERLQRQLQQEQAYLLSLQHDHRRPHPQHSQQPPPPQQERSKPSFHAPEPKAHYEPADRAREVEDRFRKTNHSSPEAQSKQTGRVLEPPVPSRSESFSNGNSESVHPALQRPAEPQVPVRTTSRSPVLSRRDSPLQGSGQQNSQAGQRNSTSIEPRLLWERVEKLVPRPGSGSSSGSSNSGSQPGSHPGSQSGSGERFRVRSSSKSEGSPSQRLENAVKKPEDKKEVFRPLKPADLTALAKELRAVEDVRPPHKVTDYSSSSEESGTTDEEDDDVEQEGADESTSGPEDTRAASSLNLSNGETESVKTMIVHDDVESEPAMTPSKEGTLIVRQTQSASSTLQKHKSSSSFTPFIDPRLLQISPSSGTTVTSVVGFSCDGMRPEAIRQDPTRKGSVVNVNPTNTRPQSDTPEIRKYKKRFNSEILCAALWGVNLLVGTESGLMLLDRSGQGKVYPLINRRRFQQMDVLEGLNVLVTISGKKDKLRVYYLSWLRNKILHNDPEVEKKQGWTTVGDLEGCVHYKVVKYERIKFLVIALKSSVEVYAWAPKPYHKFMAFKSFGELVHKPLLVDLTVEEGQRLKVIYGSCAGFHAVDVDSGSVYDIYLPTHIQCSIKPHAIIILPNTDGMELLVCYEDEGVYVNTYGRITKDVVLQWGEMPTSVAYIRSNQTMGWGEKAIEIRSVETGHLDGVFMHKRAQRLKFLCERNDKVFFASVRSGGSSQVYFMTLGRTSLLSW
Serine/threonine-protein kinase 26 (Homo sapiens), sequence (Q9P289 2-416 limits assumed): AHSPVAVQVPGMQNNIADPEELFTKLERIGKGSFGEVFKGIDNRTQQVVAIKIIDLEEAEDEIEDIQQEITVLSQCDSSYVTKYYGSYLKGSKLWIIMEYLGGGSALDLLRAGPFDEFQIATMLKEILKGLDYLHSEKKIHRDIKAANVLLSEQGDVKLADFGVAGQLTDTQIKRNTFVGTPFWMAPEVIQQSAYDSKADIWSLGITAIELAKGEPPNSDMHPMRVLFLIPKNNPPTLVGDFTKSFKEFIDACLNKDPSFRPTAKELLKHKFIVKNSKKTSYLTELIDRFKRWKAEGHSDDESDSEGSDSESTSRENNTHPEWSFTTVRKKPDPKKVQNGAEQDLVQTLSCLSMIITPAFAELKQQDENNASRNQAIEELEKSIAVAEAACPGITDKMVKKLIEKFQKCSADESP
Dual specificity mitogen-activated protein kinase kinase 1 (Homo sapiens), sequence (Q02750 whole entry): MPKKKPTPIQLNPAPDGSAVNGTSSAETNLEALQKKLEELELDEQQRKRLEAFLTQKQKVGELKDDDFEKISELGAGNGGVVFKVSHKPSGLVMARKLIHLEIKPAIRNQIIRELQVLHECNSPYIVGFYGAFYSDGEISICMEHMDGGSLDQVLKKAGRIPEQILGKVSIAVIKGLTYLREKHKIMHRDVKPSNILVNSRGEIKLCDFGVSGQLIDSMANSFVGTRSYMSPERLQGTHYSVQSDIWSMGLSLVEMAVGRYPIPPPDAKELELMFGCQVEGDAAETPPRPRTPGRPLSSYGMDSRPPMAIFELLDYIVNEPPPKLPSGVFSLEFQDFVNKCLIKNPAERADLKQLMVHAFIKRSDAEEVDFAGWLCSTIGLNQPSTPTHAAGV
Serine/threonine-protein kinase PAK 5 (Homo sapiens), sequence (Q9P286 whole entry, looked up): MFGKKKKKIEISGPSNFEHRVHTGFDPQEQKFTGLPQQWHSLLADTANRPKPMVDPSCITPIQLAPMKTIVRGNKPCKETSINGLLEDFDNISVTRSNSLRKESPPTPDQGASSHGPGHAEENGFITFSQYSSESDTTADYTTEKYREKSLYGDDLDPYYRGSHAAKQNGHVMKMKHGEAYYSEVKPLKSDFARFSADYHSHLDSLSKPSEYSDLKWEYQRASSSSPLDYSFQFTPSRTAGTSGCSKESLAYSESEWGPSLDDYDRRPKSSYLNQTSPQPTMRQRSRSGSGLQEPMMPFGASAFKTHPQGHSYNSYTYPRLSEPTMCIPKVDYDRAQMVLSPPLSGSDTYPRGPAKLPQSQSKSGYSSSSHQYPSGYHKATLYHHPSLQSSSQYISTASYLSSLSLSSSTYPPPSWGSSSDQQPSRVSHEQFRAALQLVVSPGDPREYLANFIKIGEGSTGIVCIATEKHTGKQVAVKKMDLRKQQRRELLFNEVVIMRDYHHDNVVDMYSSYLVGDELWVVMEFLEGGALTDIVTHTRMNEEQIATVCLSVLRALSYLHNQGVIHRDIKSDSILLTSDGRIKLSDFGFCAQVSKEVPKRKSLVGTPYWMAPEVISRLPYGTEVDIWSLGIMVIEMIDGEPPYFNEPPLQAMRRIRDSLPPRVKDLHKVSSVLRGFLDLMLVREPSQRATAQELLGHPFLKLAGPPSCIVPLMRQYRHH
Serine/threonine-protein kinase PAK 2 (Homo sapiens), sequence (Q13177 whole entry): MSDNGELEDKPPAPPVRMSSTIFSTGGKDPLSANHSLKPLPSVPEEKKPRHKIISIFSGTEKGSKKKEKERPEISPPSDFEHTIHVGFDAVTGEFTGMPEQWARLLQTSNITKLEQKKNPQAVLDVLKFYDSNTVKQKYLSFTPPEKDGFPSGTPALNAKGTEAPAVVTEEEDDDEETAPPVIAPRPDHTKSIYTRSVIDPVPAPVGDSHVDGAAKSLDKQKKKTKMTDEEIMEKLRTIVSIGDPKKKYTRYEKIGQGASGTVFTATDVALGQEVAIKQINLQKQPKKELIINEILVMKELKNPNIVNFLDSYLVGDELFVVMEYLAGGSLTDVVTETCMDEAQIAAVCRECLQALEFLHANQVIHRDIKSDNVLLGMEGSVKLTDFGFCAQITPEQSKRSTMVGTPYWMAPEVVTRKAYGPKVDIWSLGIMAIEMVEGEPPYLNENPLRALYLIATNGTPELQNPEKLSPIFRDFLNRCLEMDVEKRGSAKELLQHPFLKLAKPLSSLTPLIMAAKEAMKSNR

Compound	inhibition [1]	inhibition [2]	inhibition [3]	inhibition [4]	inhibition [5]	inhibition [6]	inhibition [7]	inhibition [8]	inhibition [9]	inhibition [10]	inhibition [11]	inhibition [12]	inhibition [13]	inhibition [14]	inhibition [15]	inhibition [16]	inhibition [17]	inhibition [18]	inhibition [19]	inhibition [20]
FC(F)(F)c1cccc(-c2nn3ncccc3c2-c2ccnc(Nc3ccc4c(c3)OCCO4)n2)c1	58.1%	2.31%	4.08%	9.69%	55.8%	4.33%	6.24%	5.41%	4.99%	-0.12%	0.56%	3.7%	3.72%	1.01%	1.43%	1.69%	2.03%	-5.89%	-2.25%	-3.42%
CC1=C(C(=O)Nc2cc(Cl)c3[nH]ncc3c2)C(c2ccc(C(F)(F)F)cc2)CC(=O)N1 (stereo not given)	10.2%	9.84%	35.5%	4.68%	9.18%	3.11%	5.19%	1.89%	4.7%	0.06%	8.39%	3.76%	4.55%	0.71%	2.32%	4.06%	3.69%	0.42%	4.84%	-4.08%
[O-][S+]1CCN(Cc2ccc(-c3ccc4ncnc(Nc5ccc(OCc6cccc(F)c6)c(Cl)c5)c4c3)o2)CC1	9.56%	5.35%	4.93%	7.98%	8%	6.28%	8.16%	8.11%	9.49%	0.51%	2.07%	8.29%	11.2%	2.04%	2.89%	6.22%	5.6%	3.4%	2.31%	-2.88%
c1cc(-c2cnn3nc(N4CCOCC4)ccc23)nc(NC2CC2)n1	20.9%	4.84%	9.33%	4.94%	13.9%	7.25%	10.3%	8.19%	8.11%	-0.92%	-4.91%	-0.13%	5.07%	3.69%	3.04%	4.26%	4.93%	6.57%	1.19%	4.42%
COC(=O)c1sc(-n2cnc3cc(OC)c(OC)cc32)cc1OCc1ccccc1C(F)(F)F	10.1%	5.37%	4.96%	5.47%	11.2%	4.68%	9.69%	5.78%	9.15%	-1.48%	0.54%	7.38%	9.12%	1.91%	1.84%	3.84%	4.18%	-1.22%	-4.74%	-7.92%
CN1CCC(n2cnc(-c3ccc(F)cc3)c2-c2ccnc(N)n2)CC1	12%	3.26%	3.41%	4.61%	11%	2.73%	7.85%	3.58%	6.77%	-1.05%	1.62%	-0.17%	3.27%	0.07%	-0.19%	0.98%	1.43%	-5.17%	3.69%	-8.92%
CNC(=O)c1cncc(/C=C/c2ccccc2Cl)c1	15.2%	-0.39%	2.24%	2.28%	15.4%	4.63%	7.5%	5.87%	7.94%	1.78%	1.7%	0.81%	1.33%	0.07%	-0.55%	0.06%	0.54%	6.76%	4.3%	8.93%
CC(C)COC(=O)c1ccc2c(c1)/C(=C/Nc1ccc(S(N)(=O)=O)cc1)C(=O)N2	65.3%	3.79%	33.7%	10.3%	53.8%	46.2%	81.5%	34%	77.9%	-0.24%	10.7%	-0.34%	1.52%	-2.84%	0.1%	-2.65%	-0.22%	-0.7%	5.79%	11.9%
CCN1CCC(CC(=O)Nc2n[nH]c3nnc(-c4cccc(F)c4F)cc23)CC1	3.87%	2.23%	2.45%	3.67%	4.07%	2.83%	6.13%	3.62%	5.19%	0.66%	1.9%	3.95%	4.17%	2.09%	0.33%	3.91%	1.02%	2%	0.92%	4.45%
O=S(=O)(CCNCc1ccc(-c2ccc3ncnc(Nc4ccc(OCc5cccc(F)c5)c(Cl)c4)c3c2)o1)c1ccccc1	10.8%	6.48%	5.62%	5.49%	5.63%	4.83%	7.44%	8.36%	9.44%	-1.43%	-0.49%	10%	7.19%	2.7%	3.71%	6.62%	5.75%	4.32%	5.17%	0.2%
c1ccc(COc2ccc(Nc3ncnc4ccc(-c5ccco5)cc34)cc2)cc1	6.14%	1.63%	1.55%	4.04%	3.27%	-0.04%	0.76%	0.84%	1.9%	1.19%	1.35%	5.7%	3.88%	-0.79%	-0.42%	0.44%	1.49%	-1.27%	-4.07%	3.06%
COc1ccc2c(-c3ccnc(Nc4cccc(OC(F)(F)F)c4)n3)cnn2n1	11.5%	6.37%	6.2%	5.92%	10.5%	8.73%	9.62%	9.08%	9.55%	-1.2%	-3.1%	8.76%	7.47%	4.37%	2.6%	5.69%	5.05%	8.06%	5.84%	5.76%
Cc1ccc(O)cc1Nc1ccnc2cc(-c3ccccn3)ccc12	75.5%	6.05%	4.87%	21.3%	65.2%	7.99%	8.81%	8.56%	6.61%	-2.79%	-0.53%	7.92%	8.64%	3.37%	2.71%	4.92%	5%	3.23%	0.07%	4.84%
